Measurements from the supplement of paper PMC11417369.
In all, about 25,000 sequences were measured (“ln(normalized median fluorescence intensity)”: median about 9.3, highest 2% from about 10 on). Only a selection was taken, and the highest values are over-represented in it overall.

Tested on: PF3D7_0420300 AP2 domain 1 (GST-tagged)
Experiment: gcPBM binding intensity (ln(normalized median fluorescence intensity)); higher = stronger DNA binding
In short: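 The binding buffer was 1× PBS containing 1% milk, 0.2 mg/ml BSA, 0.5% salmon testes DNA and 0.03% Triton X-100. In it, GST-tagged P. falciparum DNA-binding domains expressed in E. coli were applied for 1 h to an Agilent 4 × 180k array of primer-extended double-stranded 36-bp intergenic genomic probes plus negative controls. Binding intensity, read with Alexa488 anti-GST antibody and a 488 nm scan, is the highest Masliner-normalised natural-log median intensity across replicate spots of either probe orientation.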

Row | Sequence | gcPBM binding intensity (ln)
1 | TATTTTTTATGATTAACACACACACTAATAAAAAAA [CACACA_site9370] | 9.77
2 | CATATAAGACAAAAGGTGCAATTTTAATGCTTTTAT [GTGCAC_site9432] | 9.31
3 | AAAGGGGAGATATGAACACACAAAAAAAAAATATAT [CACACA_site7378] | 9.58
4 | AGCTAATATATCTTATATTCATATAAAAAAATATAT [CACACA_negctrl_site1786] | 8.94
5 | TATATTATTTATTAGACACACATTATTAAAATATTT [CACACA_site4737] | 9.19
6 | AAAAAAAACGAACACACACACATTCAATATAAAACA [CACACA_site6170] | 10.2
7 | TTTTTATAACAGCTTAGTACATATAAGAATTCTTGC [XGTACX_site5890] | 8.9
8 | ATTGGGTTCATCAGCACACACAACATCATGTAATAA [CACACA_site5093] | 9.5
9 | AAAAAACAGACATACACACACACACGGATATTTATA [CACACA_site7570] | 10.3
10 | TCTAATGATATATACACACACATATAGATTTATATA [CACACA_site7044] | 9.64
11 | CAATCAAATGGACACACACACACCTAAACATAAAAG [CACACA_site5524] | 10.2
12 | GTACCTATTTCATACACACACACACCCAAACAAACA [CACACA_site976] | 10.3
13 | GCATATTTTATAATTTTACACACCATATAAAATAAT [CACACA_site8904] | 9.51
14 | GCATATGTTCAGCGTTGTACATAAAAAAAAACATAT [XGTACX_site5974] | 9.07
15 | AAACATATAAACATATGTACATATAAACATATATAC [XGTACX_site5026] | 9.42
16 | TTAAGATAGCAAATATGTACACATTTGTAAAATAAA [XGTACX_site4837] | 9.25
17 | AAAAAAAAAAAACACACACACACACCGAAATATATA [CACACA_site4261] | 10.2
18 | TATATAAATATACAAACACACATACAAACATATATA [CACACA_site4754] | 9.9
19 | TTATAAAAAAAAATAACACACAGACATAAGAATAAA [CACACA_site9383] | 9.95

Row | Sequence | gcPBM binding intensity (ln)
20 | TTATAAAATAAACTTACACACATGAAATATTATATT [CACACA_site1945] | 9.49
21 | AAAAAAAAAAAACACACACACACATTCAATATAAAA [CACACA_site40] | 10
22 | AAAAATAGACAAAAGAGTACAAGAAAAAAAGGGTTC [XGTACX_site7843] | 9.86
23 | CAATCATTTTATTGTTGTACAGTAATTATGAATTCA [XGTACX_site7508] | 9.03
24 | AATATGTAGTAATCAAGTACTAATGTCTTAATTCGG [XGTACX_site308] | 9.27
25 | GCGGCGGTATCATGCACACGTATATATTGTAACAGT [CACACA_site4958] | 9.27
26 | AATATATACATACATACATGCACATATATATATATA [TGCATGCA_site393] | 9.36
27 | ATAAGAAAAAAGAACTGTACTAATAAAATATAAAAA [XGTACX_site3715] | 9.3
28 | CCCATTTTGACAAAAAGTACAAGTTCAGGTTTTATA [XGTACX_site1532] | 9.22
29 | TAGTAGTTATCACTAACATGCAATAATATTATTTAA [TGCATGCA_site161] | 9.08
30 | ATAAATAAAAAACACACACACACACCCAAAAAAAAA [CACACA_site2624] | 10.1
31 | TATGCACCCAGACACACACACACAACTAAAAAATAA [CACACA_site2567] | 9.96
32 | ATTATGCACAGACACACACACACACTACTAAAAAAT [CACACA_site7252] | 10.1
33 | GGAAGGATATAACATACACACACACCCATATATATA [CACACA_site9376] | 10
34 | TATATACATAAACACACACACACATATATATATATA [CACACA_site8707] | 10.1
35 | TATATATTATATAAATAAATAAATATATATATTTAT [TGCATGCA_negctrl_site270] | 8.94
36 | TTTAAAGTTTTATACACACACCAAAGTTATTCTAAT [CACACA_site6432] | 9.56
37 | ATTAAACCGTGGGAGCACACACACACACACACACAT [TGCATGCA_negctrl_site72] | 10.8
38 | AAAAAAAAAAGACACACACACAAAATAAACAAACAA [CACACA_site7308] | 10.3

Row | Sequence | gcPBM binding intensity (ln)
39 | TAAATAAATTTATACACACACACACCGATATATATA [CACACA_site4622] | 10.1
40 | AATAAGAAAACAAATGCACACCATTTATATAGATTA [CACACA_site8261] | 9.56
41 | AGAAAGAAAGAATACACACACACATATATATATATC [CACACA_site3744] | 10.4
42 | TATAAAAATATATGCACACAAATAAAAAATTATATA [CACACA_site3629] | 9.44
43 | TAAAAAAAAACAGAAACACACATTATTCATATATAT [CACACA_site2049] | 9.77
44 | TTTTTTTTTTTTTTTTGTACATATATATAAAAAATA [XGTACX_site2772] | 8.49
45 | TAAATAAATTATTTTCGTACTTATTTATTTTAATTA [XGTACX_site283] | 9.03
46 | TTTTTTTTTTTTTTTTTTTTCTTCATTTAATTTATA [GTGCAC_negctrl_site17] | 8.31
47 | ATTATGAAATATCGTGCACACACGAATAATATAAGA [CACACA_site1294] | 9.42
48 | AACACGCACAGACACACACACAAAAATGATTAAAAA [CACACA_site7195] | 9.67
49 | AAATAATATAAATACACACACACATATATAAATACA [CACACA_site4465] | 10.2
50 | CATACACCCCAACACACACACACACCCATATATAAT [CACACA_site8097] | 10.4
51 | AATATTTCTATATGAACATGCAATGTATCTTTTTAT [TGCATGCA_site738] | 9.13
52 | TGCAAAAAATTCCACACACACACACCCATATAAATA [CACACA_site1230] | 10
53 | AGTATACGCAGACACACACACACATATATATATATA [CACACA_site1735] | 9.98
54 | TGAAAAAAGAAAAATACACACATATAATATAATATA [CACACA_site2255] | 9.7
55 | ATATTTCATCTAGCTACACACATATAATAAATTATT [CACACA_site4094] | 9.53
56 | ATAATATAACACAAATGTACAAAAAATAAATAAATA [XGTACX_site385] | 9.51
